# The list is not random: actives were taken first. Their share in the collection is about 3.4%.
# SIRT5 block – SIRT5 desuccinylase inhibitors, primary screen, biochemical, fluorescence imaging, single point, set 5. Purified SirT5, succinyl-peptide AMC, trypsin-coupled fluorescence. inhibition, % at 15 µM. NAD-dependent protein deacylase sirtuin-5, mitochondrial (Homo sapiens), Q9NXA8. actives 1.1% (n = 330,000). AID 652115, 2013; in the data active means inhibition above about 15%; inconclusive means no clear call, values can overlap the other calls
# Target sequence (Q9NXA8 whole entry, looked up): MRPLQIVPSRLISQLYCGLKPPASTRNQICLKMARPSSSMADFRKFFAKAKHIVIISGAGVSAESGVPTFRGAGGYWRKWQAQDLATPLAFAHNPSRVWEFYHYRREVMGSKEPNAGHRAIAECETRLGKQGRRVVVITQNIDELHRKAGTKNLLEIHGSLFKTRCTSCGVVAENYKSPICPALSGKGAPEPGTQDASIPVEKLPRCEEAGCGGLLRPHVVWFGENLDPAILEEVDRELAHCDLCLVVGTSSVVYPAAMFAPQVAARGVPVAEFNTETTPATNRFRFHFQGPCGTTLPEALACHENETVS
# PGC1a acetyl inh – inhibitors of PGC1a acetylation signal, primary screen, cell-based, U2OS, AlphaScreen, inhibitor mode; AlphaScreen anti-acetyl-lysine; with virally co-expressed GCN5 acetyltransferase; inhibition, % at 15.6 µM; actives 0.17% (n = 350,000); AID 651687, 2012;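 active means every replicate shows inhibition of at least 40%; inconclusive means mean inhibition at least 40% but some replicate below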;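 further: 0% = neutral control wells and 100% = positive control wells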
# rRNA inh HTS – reduced GFP signal of wild-type E. coli, primary screen, bacterial rRNA inhibitor project, GFP/RFP fluorescence, OD600, single point; E. coli WT GFP vs humanized-ribosome RFP mutants, 24 h; hits give low values; DMSO median 0, no signal -100; GFP signal change (wild-type ribosome), % (concentration not given with the values); actives 1.6% (n = 350,000); AID 720706, 2013;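 active means significant combined selectivity score with lowered wild-type GFP, culture density cut under 30%, mutant RFP and density less affected; inactive means any of these conditions unmet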
# PAX8 reporter – inhibitors of PAX8-driven TPO luciferase reporter, primary screen, RMG-I cells, single concentration; SteadyGlo, 24 h; inhibition, % at 12.6 µM; actives 1.2% (n = 360,000);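 active means mean replicate inhibition at least 60% with every replicate also reaching 60%; inconclusive means only one of the two criteria is met; inactive means mean below 60% and not all replicates reaching 60%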;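 further: luciferase light reporting Pax8 driven TPO promoter activity; plate controls were median of neutral control wells for no effect and mitoxantrone controls for full effect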
# EWS-Fli block – EWS/Fli-driven NR0B1 reporter inhibitors, primary screen, A673 cells, NR0B1 luciferase, luminescence, MLPCN library; viability-normalised; inhibition, % at 12.6 µM; AID 651661, 2012; actives 0.67% (n = 350,000);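 active means mean inhibition of at least 50% after viability correction, with every replicate also passing that limit; inconclusive means mean reaches 50% but only one of two replicates passes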;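 further: firefly luciferase signal divided by Alamar Blue viability fluorescence both relative to DMSO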
# LGR2 antag – inhibitors of bursicon-induced LGR2 CRE-luciferase signal, primary screen, cell-based, HEK293, CRE-luciferase reporter, bursicon stimulation; inhibition, % at 9.99 µM; AID 720647, 2013; bursicon-stimulated, 4 h; actives 0.35% (n = 380,000); Drosophila bursicon receptor LGR2 (rickets);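 active means drop in luminescence signal, shown as inhibition above about 50% in the replicate tests, limit read from the data, passing the limit was not always enough; inconclusive means probably only some replicates passing the limit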;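 further: agonist challenge used bursicon conditioned medium at about half maximal strength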
# The depositor's hits bear a star; u = inconclusive; x = not tested or not shown; ! = not active in a repeat.
SMILES,SIRT5 block,PGC1a acetyl inh,rRNA inh HTS,PAX8 reporter,EWS-Fli block,LGR2 antag
COCCNC(=O)/C(C#N)=C/C(C)=C/c1ccccc1,-8.2,x,-21.9*,-11.4,3.0,-17.3
Cc1ccccc1CSCC(=O)NC1CCCC1,x,8.9,x,x,x,x
Cc1cc(C)c2c(c1)NC(C(=O)O)C1CC=CC21 (stereo not given),18.2*,3.5,8.1,36.8,13.3,8.0
C[C@@H]1CCCCO[C@@H](CN(C)S(=O)(=O)c2ccc(Cl)cc2)[C@H](C)CN([C@@H](C)CO)C(=O)c2cc(NC(=O)Nc3ccc(C(F)(F)F)cc3)ccc2O1,x,10.3,5.8,21.6,-3.3,8.0
CN(C)C(=O)c1ccc(NC(=O)COc2cccc(Oc3ccccc3)c2)cc1,-6.4,x,-26.8*,-5.9,-2.2,19.9
COc1ccc(NC(=O)Nc2ccc3c(c2)[C@H]2C[C@H](CC(=O)O)O[C@H](CO)[C@H]2O3)cc1,-0.7,4.7,7.2,-6.6,-4.9,4.5
CCC1CN(C(=O)NCc2ccccc2)c2cc(Cl)ccc2O1 (stereo not given),-7.7,1.9,-9.3,-7.5,15.1,-8.0
CCCCC(=O)NNC(=O)c1c(O)c2ccccc2[nH]c1=O,15.8*,11.1,6.5,-24.0,-4.7,16.7
Cc1ccc2c(c1C)NC(C(=O)O)C1CC=CC21 (stereo not given),x,-7.1,-2.0,x,x,0.8
C[C@H]1CN([C@@H](C)CO)C(=O)c2cc(Br)cnc2O[C@H]1CN(C)C(=O)c1ccccn1,18.7*!,-4.9,0.0,-3.6,-7.1,18.2
CSc1nc(C(=O)N2CCCC(C(=O)c3ccc(Cl)cc3)C2)cs1 (stereo not given),0.4,x,-31.5*,25.8,0.2,9.4
O=C(O)/C=C/C(=O)Nc1nc(-c2ccc3ccccc3c2)cs1,-1.3,x,-33.6*,4.1,2.1,-5.6
C[C@@H]1CCCCO[C@H](CN(C)S(=O)(=O)c2ccccc2)[C@H](C)CN([C@@H](C)CO)C(=O)c2cc(NC(=O)CCC(F)(F)F)ccc2O1,0.7,-8.4,-3.6,-1.3,5.7,12.3
CCCNC(=O)N1CC2(CCN(CC3CC3)CC2)c2c(n(C)c3cc(OC)ccc23)[C@H]1CO,-2.5,x,1.4,-15.9,1.0,9.7
C[C@H](CO)N1C[C@H](C)[C@@H](CN(C)Cc2ccccc2)Oc2ccc(NC(=O)Nc3cccc4ccccc34)cc2CC1=O,-6.3,x,1.8,54.6,56.2*,8.4
COC/C=C/C1=CC2=CC(=O)C(C)(OC(=O)c3cnc4ccccc4n3)C(=O)C2=CN1Cc1ccccc1 (stereo not given),-5.0,10.2,10.6,80.1*,-2.4,x
O=S(=O)(/N=C(/c1ccc(F)cc1)N1CCCCC1)c1ccc(Cl)cc1,0.3,x,-22.2*,9.6,1.6,-11.8
CCCN(C)C[C@H]1Oc2cc(C#Cc3ccc(F)cc3)ccc2S(=O)(=O)N([C@H](C)CO)C[C@@H]1C,15.0*!,-0.5,1.3,7.5,3.0,10.5
CCC1C/C(=C\c2cccnc2)C(=O)/C(=C/c2cccnc2)C1 (stereo not given),0.8,x,-57.4,89.2*,53.8*,x
CCN(C[C@H]1N[C@H](CO)[C@H]1c1ccc(-c2ccccc2)cc1)C(=O)COC,-0.8,1.0,3.4,-2.3,0.5,2.4
COC(=O)C1=CN(Cc2ccc(OC)cc2)C=C(C(=O)OC)C1c1cc(OC)c(OC)c(OC)c1,x,-17.2,x,x,x,x
COc1ccc(CN(C)C[C@@H]2OCCCC[C@@H](C)Oc3ccc(NS(=O)(=O)c4ccc(OC)cc4)cc3C(=O)N([C@@H](C)CO)C[C@H]2C)cc1,x,13.7,0.9,0.1,1.9,11.7
O=C(N/N=C/c1sc(N2CCOCC2)nc1-c1ccccc1)c1ccc(O)cc1,1.1,x,4.9,-10.8,10.4,-3.8
O=C(C1CCC1)N1CC[C@H]2[C@H](CO)Nc3ccc(C#Cc4cccc(F)c4)cc3[C@H]21,20.5*,-0.2,-8.0,1.7,-1.2,-12.3
COC(=O)C1=CN(C(C)c2ccccc2)C=C(C(=O)OC)C1c1cc(OC)c(OC)c(OC)c1 (stereo not given),-12.6,-7.7,-22.0*,-2.7,8.5,-18.8
SMILES,SIRT5 block,PGC1a acetyl inh,rRNA inh HTS,PAX8 reporter,EWS-Fli block,LGR2 antag
COc1cc(-c2nc(-c3ccccc3)c(-c3cccs3)[nH]2)cc(OC)c1OC,x,-0.3,x,x,x,x
CC(C)(C=O)C1=CC(=O)c2ccccc2C1=O,x,x,-3.2,64.7*,x,10.4
C[C@@H]1CN([C@@H](C)CO)C(=O)c2cc(NC(=O)Cc3ccccc3)ccc2O[C@@H](C)CCCCO[C@H]1CN(C)CC1CCCCC1,-3.7,2.0,5.3,-2.5,0.5,-11.0
COc1ncnc2c1sc1nc(-c3ccccc3)c3c(c12)CCCC3,x,x,x,-4.4,x,-6.3
COc1ccc(C(=O)N(Cc2nc(-c3ccc(C)cc3)no2)C(C)C)cc1OC,3.1,-8.8,-4.0,15.6,-4.8,-10.3
COc1ccccc1S(=O)(=O)N[C@H]1CC[C@@H](CCNC(=O)C2CCCC2)O[C@H]1CO,3.6,-0.7,4.4,-11.4,4.9,-4.1
COc1cc2nc(Nc3ccc(C)c(C)c3)nc(N)c2cc1OC,5.1,x,-38.2*,-5.2,-2.8,-11.8
Cc1cc(S(=O)(=O)Nc2ccc3ccccc3c2)c(C)s1,0.2,-58.3,-50.6*,x,31.0,18.7
COc1ccc(C(=O)Nc2ccc3ncccc3c2)cc1,2.4,x,-3.6,26.7,58.0*,59.5*
C[C@H](CO)N1C[C@H](C)[C@@H](CN(C)C(=O)Cc2ccccc2)OCCCC[C@H](C)Oc2ccc(NC(=O)C3CCCCC3)cc2C1=O,x,-7.6,-5.5,-20.9,3.4,-19.5

# Bioassay records deposited in PubChem BioAssay by Broad Institute.
